The values below come from PubChem BioAssay (NCI).

Among the test systems are SR leukemia; RPMI-8226 leukemia; OVCAR-5 ovarian; OVCAR-4 ovarian; SK-OV-3 ovarian; IGROV1 ovarian; OVCAR-3 ovarian; HS 578T breast; NCI/ADR-RES ovarian; T-47D breast; BT-549 breast; MDA-MB-435 melanoma; SW-620 colon; MCF7 breast; HCT-116 colon; HCC-2998 colon; KM12 colon; MDA-MB-468 breast; OVCAR-8 ovarian.
Common to all, as to assay: NCI-60 one-dose screen, 48 h (100 = growth as untreated, 0 = no growth, -100 = all killed)
What all share (settings): 10 µM unless noted

Structures are written as SMILES. The panel holds about 83,000 compounds, 20% with a hit somewhere; the sample as a whole holds those more often.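 Cells were grown in 96-well plates and exposed to the test compound at a single concentration for 48 hours; results are reported as percent growth, with values below 10 considered active.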 Values without a mark were called inactive. Active and inactive are the calls of the source.

With `CC(=O)OC[C@@]1(C)C2CC[C@]3(C)C(CC=C4C5CC(C)(C)CC[C@]5(C(=O)Nc5ccc(F)cc5)CC[C@]43C)[C@@]2(C)C[C@@H](OC(C)=O)[C@@H]1OC(C)=O` (stereo partly drawn), the growth with SR leukemia was 27.8%; in the test with RPMI-8226 leukemia, 13.5%; in the test on OVCAR-5 ovarian, 78.7%; with OVCAR-4 ovarian, 30.3%; in the test on SK-OV-3 ovarian it was 45.1%; in the test with IGROV1 ovarian, 51.9%. For the same molecule, the growth with OVCAR-3 ovarian is 42%; in the test with HS 578T breast, 85.3%; with NCI/ADR-RES ovarian, 40.6%; in the test on T-47D breast, 30.7%; in the test on BT-549 breast it was 41.7%; in the test on MDA-MB-435 melanoma it was 44.2%. In addition, the growth in the test on SW-620 colon is 36.8%; with MCF7 breast it was 27.3%; in the test on HCT-116 colon it was 22.9%; in the test with HCC-2998 colon it was 48.6%; in the test with KM12 colon, 44.6%; with MDA-MB-468 breast, 5.58% (active).

Consider `S=C(Nc1ccccc1)Nc1ccc(OCc2nc3ccccc3[nH]2)cc1`, for which the growth with SR leukemia is 32.5%; in the test with RPMI-8226 leukemia, 39.2%; in the test on OVCAR-5 ovarian it was 66.3%; in the test with OVCAR-4 ovarian, 38.9%; with SK-OV-3 ovarian it was 86.6%; in the test with IGROV1 ovarian it was 56.3%. In addition, the growth with OVCAR-3 ovarian is 29%; with HS 578T breast, 50.6%; with NCI/ADR-RES ovarian it was 43%; with T-47D breast it was 36.1%; with BT-549 breast, 49.4%; in the test on MDA-MB-435 melanoma, 24.6%. For the same molecule, the growth in the test on SW-620 colon was 48%; in the test on MCF7 breast, 20.2%; in the test on HCT-116 colon, 35.6%; in the test on HCC-2998 colon it was 17.3%; in the test with KM12 colon, -32% (active); in the test with MDA-MB-468 breast, 21.9%.

Take `COc1cccc(/C=C/c2nc3ccccc3c(=O)n2CC(=O)Nc2ccc(Cl)cc2)c1`: the growth was 79.7% with SR leukemia; 88.3% in the test on RPMI-8226 leukemia; 73.5% in the test with OVCAR-5 ovarian; -11.4% (active) in the test with OVCAR-4 ovarian; 76.8% in the test with SK-OV-3 ovarian; 77.3% with IGROV1 ovarian. The growth with OVCAR-3 ovarian is 35.5%; with HS 578T breast, 32.8%; in the test on NCI/ADR-RES ovarian, 69.3%; with T-47D breast, 6.29% (active); in the test on BT-549 breast, 86.8%; in the test with MDA-MB-435 melanoma it was 95.4%. Moreover, the growth was 68.1% in the test on SW-620 colon; 38.4% with HCT-116 colon; 91% in the test on HCC-2998 colon; 77.8% with KM12 colon; 108% in the test with MDA-MB-468 breast.

As to `C=C1CC[C@@H]2[C@]3(C)COC(c4cn(-c5ccccc5)nc4-c4cccc([N+](=O)[O-])c4)O[C@@H]3CC[C@@]2(C)[C@@H]1C/C=C1/C(=O)OC[C@H]1O` (stereo partly drawn), the growth with SR leukemia was -16.7% (active); with RPMI-8226 leukemia, -42.4% (active); in the test on OVCAR-8 ovarian, -38.1% (active); in the test on OVCAR-5 ovarian, -24.1% (active); in the test with OVCAR-4 ovarian, 14%; with SK-OV-3 ovarian, 93%. The growth was -25% (active) with IGROV1 ovarian; -42.6% (active) in the test with NCI/ADR-RES ovarian; -42.4% (active) with T-47D breast; -55.9% (active) with BT-549 breast; -26.4% (active) in the test on MDA-MB-435 melanoma; 2.33% (active) in the test on MCF7 breast. Moreover, the growth in the test with HCT-116 colon was -13.7% (active); in the test on HCC-2998 colon, -86% (active); with KM12 colon, 7.66% (active); in the test on MDA-MB-468 breast it was -69.7% (active).

As for `O=C(O)c1ccc(-c2ccc(/C=N/NC(=O)c3[nH]c4ccc(Br)cc4c3-c3ccccc3)s2)cc1`, the growth in the test with SR leukemia is 0.386% (active); in the test with RPMI-8226 leukemia, 12.1%; with OVCAR-8 ovarian, 20.2%; with OVCAR-5 ovarian, 35.5%; in the test with OVCAR-4 ovarian, 22.5%; in the test on SK-OV-3 ovarian, 16.8%. Moreover, the growth in the test on IGROV1 ovarian was 14.7%; with NCI/ADR-RES ovarian it was 19.9%; with T-47D breast it was 16%; in the test on BT-549 breast it was 8.87% (active); in the test on MDA-MB-435 melanoma, 4.27% (active); with MCF7 breast, 7.47% (active). Moreover, the growth in the test with HCT-116 colon was 11.1%; in the test with HCC-2998 colon, -66% (active); in the test with KM12 colon it was -14.8% (active); in the test on MDA-MB-468 breast, 3.12% (active).

Turning to `COc1ccc(-c2nc3cc(C)ccc3n2CC(=O)N=Nc2c(O)[nH]c3ccc(OC)cc23)cc1`, the growth in the test with SR leukemia was -21.1% (active); with RPMI-8226 leukemia it was -14.7% (active); in the test on OVCAR-8 ovarian, -68.8% (active); in the test on OVCAR-5 ovarian it was -48.2% (active); with OVCAR-4 ovarian it was -58.1% (active); in the test on SK-OV-3 ovarian, -17.7% (active). For the same molecule, the growth with IGROV1 ovarian is -17.3% (active); in the test on HS 578T breast, -23.4% (active); in the test on NCI/ADR-RES ovarian, -56.1% (active); in the test on T-47D breast it was -60% (active); in the test on BT-549 breast, -85.4% (active); in the test on SW-620 colon, -48.2% (active). Further, the growth with MCF7 breast is -50.3% (active); with HCT-116 colon, -97.4% (active); in the test with HCC-2998 colon, -67.9% (active); in the test with KM12 colon, -79.5% (active); in the test with MDA-MB-468 breast it was -77.1% (active).

Regarding `CC1CCCCN1CCCNC(=O)N/C(N)=N/c1nc2ccccc2s1` (stereo not drawn), the growth in the test on SR leukemia is -17.1% (active); with RPMI-8226 leukemia it was 1.48% (active); in the test with OVCAR-8 ovarian, 75.2%; in the test on OVCAR-5 ovarian, 38.2%; in the test on OVCAR-4 ovarian, 74.9%; with SK-OV-3 ovarian it was 58.8%. Further, the growth in the test on IGROV1 ovarian is 47.9%; with NCI/ADR-RES ovarian, 64.1%; in the test on T-47D breast, 57.2%; with BT-549 breast it was 55.6%; with MDA-MB-435 melanoma, -35.2% (active); in the test on MCF7 breast, -9.89% (active). Further, the growth was 16.8% in the test with HCT-116 colon, 47.1% in the test with HCC-2998 colon, 48.2% with KM12 colon and 11.2% with MDA-MB-468 breast.

For the molecule `O=c1oc2ccccc2cc1-c1csc(N2N=C(c3ccccc3)CC2c2ccc(N3CCOCC3)cc2)n1` (stereo not drawn), the growth in the test with SR leukemia was 94.5%; in the test on RPMI-8226 leukemia it was 102%; in the test on OVCAR-5 ovarian it was 132%; with OVCAR-4 ovarian, 105%; in the test with SK-OV-3 ovarian, 69.9%; with IGROV1 ovarian, 123%. Besides, the growth is 117% in the test on OVCAR-3 ovarian; 105% in the test with HS 578T breast; 105% in the test on NCI/ADR-RES ovarian; 91.6% with T-47D breast; 118% in the test with BT-549 breast; 110% in the test on MDA-MB-435 melanoma. In addition, the growth was 106% in the test on SW-620 colon; 86.5% in the test with MCF7 breast; 109% in the test with HCT-116 colon; 121% in the test with HCC-2998 colon; 103% in the test on KM12 colon; 99.7% in the test on MDA-MB-468 breast.

For the molecule `CCCSc1nc(Nc2ccc(S(N)(=O)=O)cc2)c(C#N)c(-c2ccc(Cl)cc2)n1`, the growth was 18.5% in the test on SR leukemia; 11.2% with RPMI-8226 leukemia; 61.1% with OVCAR-5 ovarian; 7.47% (active) in the test on OVCAR-4 ovarian; -32.6% (active) in the test with SK-OV-3 ovarian; 43% in the test with IGROV1 ovarian. The growth is 31.7% with OVCAR-3 ovarian; 12.5% in the test with HS 578T breast; 26.8% in the test on NCI/ADR-RES ovarian; 86.5% in the test with T-47D breast; 77.7% in the test on BT-549 breast; 48% with MDA-MB-435 melanoma. Besides, the growth was 37.6% in the test with SW-620 colon; -67.1% (active) in the test with HCT-116 colon; 8.65% (active) with HCC-2998 colon; 41.7% in the test on KM12 colon; 17.3% with MDA-MB-468 breast.
